This passage reports inhibition results from PubChem BioAssay AID602399 (Sanford-Burnham Center for Chemical Genomics, 2012).

The structures appear in SMILES notation. About 2,800 (0.78%) of roughly 360,000 compounds were called active. Shown is part of a subset that was picked to be rich in actives. Values without a mark were called inactive. Rule as the data show it: active = inhibition above about 26%; inactive = the rest.

This assay deals with Nicotinate-nucleotide adenylyltransferase NadD (Staphylococcus aureus N315). Kind of assay: S. aureus NadD enzyme activity blockers – biochemical, colorimetric, uHTS, primary screen (AID 602399). To be noted: purified NadD enzyme, colorimetric absorbance read-out; at 20 µM; active compounds read high.
`CC(NC(=S)Nc1ccc(S(N)(=O)=O)cc1)c1ccc2c(c1)OCO2` (stereo not given): the inhibition – broadly, the change of the read-out against control, counted positive when it falls – was -0.72%. In the case of `Cc1noc(C)c1S(=O)(=O)N(C)C[C@H]1Oc2ccc(NC(=O)C3CCCCC3)cc2C(=O)N([C@H](C)CO)C[C@@H]1C`, the inhibition is -4.63%. Next, `O=[N+]([O-])c1cc(Cl)cc(/C=N/NC(=S)Nc2cc(S(=O)(=O)N3CCOCC3)ccc2Cl)c1O`: 47.9% (active); `CC(C)c1nnc(NC(=O)CCC(=O)N2CCN(c3cccc(Cl)c3)CC2)s1`: 1.72%; `C/C(=N\NC(=O)CSc1nc2ccccc2c(=O)n1-c1ccccc1C)c1cccs1`: 2.02%.

Take `CNC(=S)NNC(=O)c1oc2nc(-c3ccccc3)cc(-c3ccco3)c2c1N`: the inhibition is 11.9%. Regarding `Cn1c(CCN2CCCCCC2)nc2cc(NC(=O)Nc3ccccc3)ccc21`, the inhibition was 31.5% (active). Turning to `CC1CCC2(CC1)NC(=O)N(CC(=O)c1cccn1C)C2=O` (stereo not given), the inhibition is -3.17%.

Consider `Cc1nc(N2CCN(c3ccccn3)CC2)c2c(C)c(C(=O)Nc3ccc(F)c(Cl)c3)sc2n1`, for which the inhibition was 29.5% (active).

Take `CCC(NC(=O)c1cc(COc2ccc(F)c(F)c2)on1)c1ccncc1` (stereo not given): the inhibition was 48.1% (active). Take `O=C(c1ccc(C(F)(F)F)cc1)N1CCC(=O)N([C@H](COCc2ccccc2)Cc2ccccc2)CC1`: the inhibition was -5.31%.

For the compound `Cc1cc(C)c(-c2csc(NC(=O)CCCc3nc4ccccc4c(=O)[nH]3)n2)c(C)c1`, the inhibition is 21.6%. With `COC(=O)c1sccc1NC(=O)CC1C(=O)NCCN1C(=O)Nc1ccc(F)cc1F` (stereo not given), the inhibition was -5.08%. Consider `O=C(NCCCn1ccnc1)/C(=C\c1ccccc1F)NC(=O)c1ccccc1`, for which the inhibition is -0.605%. For the compound `CC(=O)c1c(C)n([O-])c2ccccc2[n+]1=O`, the inhibition was 4.16%. With `NC(=O)C1CC(=O)N(c2ccc(OCC(=O)NCc3ccccc3)cc2)C1` (stereo not given), the inhibition was 1.55%. In the case of `O=[N+]([O-])c1cc(S(=O)(=O)Nc2cccc(Cl)c2)ccc1N=Nc1c(O)[nH]c2ccccc12` it was 61% (active); in that of `CC1=C(C)CC2C(=O)N(c3cccc4ccccc34)C(=O)C2C1` (stereo not given), -0.224%; in that of `CCn1c(=O)cc(SCC(=O)NCc2ccc3c(c2)OCO3)c2ccccc21`, 1.73%.

For `CCCCN(C=O)c1c(CC)nc2c(OCc3ccccc3C(=O)OC)cccn12`, the inhibition was 3.2%. Take `CN(C)C(=O)Cn1c(=O)n(S(=O)(=O)c2ccccc2)c2ccccc21`: the inhibition was -0.572%. In the case of `CC/C(=N\O)C(C)(C)/[N+]([O-])=C/c1ccc(Br)cc1` it was -4.93%; in that of `O=C(Nc1nnc(-c2ccccc2)o1)c1cc(-c2cccs2)nc2ccccc12`, 40.6% (active); in that of `CC(=O)N1c2ccc(S(=O)(=O)N3CCC(C(=O)NC4CCCCC4C)CC3)cc2CC1C` (stereo not given), 1.28%. For the compound `CCC(C)OC(=O)C(C)Oc1ccc(-c2ccccc2)cc1` (stereo not given), the inhibition was 2.06%.
